Source: PubChem BioAssay (National Center for Advancing Translational Sciences (NCATS))
This is one part of a sample in which hits are shown more often than they occur.
Pf Dd2 inh: Plasmodium falciparum Dd2 growth inhibition; P. falciparum Dd2 growth, SYBR Green, 72 h; Potency, µM (doses to about 28.9 µM), most hits filed as inhibitors; 120,000 compounds, 4.3% hits; AID 1347417; active = well fitted inhibition curve with a large enough effect; also: nearly all actives have a fitted effect of over 65% in size
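Infected erythrocytes (Dd2, 0.3% parasitemia, 2.5% hematocrit final) are added to compound in RPMI-1640/Albumax II medium, grown 72 h at 37C in low oxygen, then lysed with saponin/Triton-X containing SYBR Green and read by fluorescence.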
A number is an active result; n = inactive; [ ] = another dose, or the depositor's remark.

SMILES	Pf Dd2 inh
C#CCN(C)Cc1nc(C2(O)CCN(C(=O)c3ccccc3F)CC2)cs1	n
CCOC(=O)N1CCN(Cc2nc(-c3ccc(C)s3)oc2C)CC1	n
CCOc1ccc(CN(CCc2ccc3c(c2)OCO3)Cc2cccc(Br)c2)cc1	n
Cc1ccccc1Oc1ncccc1CNC(=O)CCc1c(C)nn(C)c1C	n
O=C(C1CCC1)N1CCC(N(C(=O)C2CC2)C2CCOCC2)CC1	n
COc1ccc(CC(=O)NC(C)C(=O)N2CCN(c3ccccn3)CC2)cc1 (stereo not drawn)	n
COC1C(=O)N(C2CCN(Cc3cn(C)c4ccccc34)CC2)C12CCOCC2 (stereo not drawn)	n
c1ccc(Oc2cc3c(cn2)NCCN(Cc2ccsc2)C3)cc1	n
CC(C)c1ccc(-n2cc(CN3CCCC(O)(CN(C)C)C3)cn2)cc1 (stereo not drawn)	6.31µM
O=C(O)C[C@@H]1CCN(C(=O)Nc2ccccc2)C[C@@H]1CCN1CCN(c2ccc(F)cc2)CC1	n
NCc1ccccc1Oc1ccc(F)c(Cl)c1	11.2µM
CC(C)(C)C(=O)N1C[C@H]2OC(=O)N(CCc3cccc(Cl)c3)[C@H]2C1	n
COC(=O)[C@@H]1Cc2ncn(Cc3ccccc3)c2CN1S(=O)(=O)c1cccs1	n
CN1[C@@H](CCC(=O)NCc2cccs2)CNC(=O)[C@@H]2[C@H]1CCN2CC1CC1	n
COc1ccc(-c2cnc3[nH]cc(CC(=O)Nc4ccc(C(F)(F)F)cc4)c3c2)cc1	n
CC1=C[C@@H](CN2CCC(CO)CC2)[C@H](C(C)C)C[C@H]1Cc1nnc(-c2ccc([N+](=O)[O-])cc2)o1	3.55µM
CCS(=O)(=O)N1CCC(Cc2ncc(C)n2Cc2ccccc2)C1 (stereo not drawn)	11µM
OCCC1CN(Cc2c(F)ccc(F)c2F)CCN1C1CCCC1 (stereo not drawn)	n
Cc1ccccc1[C@H]1[C@@H](C(=O)NCCn2ccnc2)C[C@@](C)(C(=O)O)N1C	n
O=C(c1cccc(Cl)c1)N1CCn2c(nn(-c3ccc(F)cc3)c2=O)C1	n
CCS(=O)(=O)N(C1CC1)C1CCOC2(CCN(C(=O)c3cc(F)ccc3F)CC2)C1 (stereo not drawn)	n
COc1cccc(C(=O)NC2CCN(C(=O)c3cc4c(=O)[nH]c(C)cn4n3)CC2)c1	n
COc1ccccc1-c1cc([C@H]2CN3CC[C@H]2C[C@@H]3COC(=O)Nc2cccc(C(C)=O)c2)nc(C)n1	n
CCCN(CCC)C(=O)CSc1c2c(nc3ccc(Cl)cc13)CCCC2	n
Cn1cnc(S(=O)(=O)N2CCCC(c3nnnn3-c3ccccc3)C2)c1 (stereo not drawn)	n
SMILES	Pf Dd2 inh
O=C(CN1CCOC1=O)N1CCC2(CCC(=O)N(CCCn3ccnc3)C2)CC1	n
O=C(CCc1c[nH]c2ccccc12)N1[C@H]2CC[C@@H]1c1cnc(-c3ccccc3)nc1C2	n
COc1cccc(N2C(=O)CSC23C(=O)N(CC(=O)Nc2cc(C)ccc2C)c2ccccc23)c1 (stereo not drawn)	8.9µM
CC(C)(C(=O)N1Cc2cnn(Cc3ccc(F)cc3)c2C1)c1ccccc1	n
COc1cc2c(cc1Oc1ccccc1)NC(=O)C21CCN(CCC(C)C)CC1	6.31µM
NC(=O)NCC(=O)N1CCc2c(cccc2S(=O)(=O)N2CCOCC2)C1	n
Cc1ccc(CNC(=O)CN2C(=O)C3(SCC(=O)N3c3ccc(F)cc3)c3ccccc32)cc1 (stereo not drawn)	n
COc1ccccc1CNC(=O)C1Cn2cccc2C(=O)N1Cc1cccnc1 (stereo not drawn)	4.47µM
CN(Cc1ccccc1)C(=O)CSc1c2c(nc3ccc(Cl)cc13)CCCC2	n
COC(=O)[C@@H]1Cc2ncn(Cc3ccc(Cl)cc3)c2CN1S(=O)(=O)c1ccc(NC(C)=O)cc1	n
Cn1nc(-c2ccc(F)cc2)cc1[C@H]1CN2CC[C@H]1C[C@@H]2CNC(=O)c1cccs1	13µM
CCCN(CC1CCOC1)C(=O)Nc1cc(F)c(F)c(F)c1 (stereo not drawn)	n[5.79 µM]
COc1ccccc1Cn1ccn(CC(=O)Nc2c(C)cc(C)cc2C)c(=O)c1=O	n
N#Cc1cccc(C(=O)N2CCCC(n3cc(-c4nc(C5CC5)no4)nn3)C2)c1 (stereo not drawn)	n
COCCN(CC1CC1)C(=O)c1ccc2nc(-c3ccc(F)cc3)cn2c1	n
O=C(NCc1ccccc1)c1ccc2oc(=O)n(Cc3ccccc3)c2c1	n
COc1cccc(N2C(=O)NC(=NC3CCCCC3)C23CCCN(Cc2ccc(F)cc2)C3)c1 (stereo not drawn)	12.6µM
O=C1NCCCCCCN(C(=O)C2CCC2)[C@H]2CCCC[C@@H]12	n
